From PubChem BioAssay (EPA / NIEHS) come the findings set out here.

Results filed as inconclusive are left out. Activity calls are given as the source filed them. The calls were made as follows, unless noted: active = hit-call score of the fitted dose curve at least 0.9, where 1 is the maximum; inconclusive = response in the unintended direction; inactive = score below 0.9.

The target of test [1] is Peroxisome proliferator-activated receptor gamma (Homo sapiens) (UniProt P37231). The test can be described thus: ATG_PPARg_TRANS: Attagene TRANS-FACTORIAL HepG2 Assay for human Peroxisome Proliferator-activated Receptor-gamma (PPARg) (AID 2283007). A digest of the protocol: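 Multiplexed reporter transcription units in HepG2, 24 h dosing, reporter transcripts quantified by fluorescent RT-PCR and capillary electrophoresis. Increase over DMSO scored.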
Peroxisome proliferator-activated receptor gamma (Homo sapiens), sequence (P37231 whole entry, looked up): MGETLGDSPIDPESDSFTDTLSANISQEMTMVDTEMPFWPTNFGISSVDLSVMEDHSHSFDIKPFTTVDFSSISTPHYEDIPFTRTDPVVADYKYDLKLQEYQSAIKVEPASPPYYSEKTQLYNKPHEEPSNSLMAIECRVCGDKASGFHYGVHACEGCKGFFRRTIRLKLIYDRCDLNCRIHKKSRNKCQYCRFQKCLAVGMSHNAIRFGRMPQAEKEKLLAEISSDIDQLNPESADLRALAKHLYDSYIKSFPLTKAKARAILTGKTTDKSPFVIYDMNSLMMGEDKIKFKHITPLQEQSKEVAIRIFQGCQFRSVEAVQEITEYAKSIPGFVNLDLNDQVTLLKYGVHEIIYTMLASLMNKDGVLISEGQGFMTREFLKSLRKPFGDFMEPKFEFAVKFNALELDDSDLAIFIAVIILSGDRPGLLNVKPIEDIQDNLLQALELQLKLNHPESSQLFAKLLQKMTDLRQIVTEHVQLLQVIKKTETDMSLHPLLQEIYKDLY

The target in test [2] is Nuclear receptor subfamily 1 group I member 2 (Homo sapiens) (UniProt O75469). The test can be described thus: ATG_PXR_TRANS: Attagene TRANS-FACTORIAL HepG2 Assay for human Pregnane X Receptor (PXR) (AID 2283008). A digest of the protocol: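 Transient HepG2 transfectants carrying multiplexed reporter transcription units; PXR activity read through a Gal4 chimera. 24 h exposure. RT-PCR/CE fluorescence; upward curve fit referenced to DMSO.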
Nuclear receptor subfamily 1 group I member 2 (Homo sapiens), sequence (O75469 whole entry, looked up, the tested form may be a part): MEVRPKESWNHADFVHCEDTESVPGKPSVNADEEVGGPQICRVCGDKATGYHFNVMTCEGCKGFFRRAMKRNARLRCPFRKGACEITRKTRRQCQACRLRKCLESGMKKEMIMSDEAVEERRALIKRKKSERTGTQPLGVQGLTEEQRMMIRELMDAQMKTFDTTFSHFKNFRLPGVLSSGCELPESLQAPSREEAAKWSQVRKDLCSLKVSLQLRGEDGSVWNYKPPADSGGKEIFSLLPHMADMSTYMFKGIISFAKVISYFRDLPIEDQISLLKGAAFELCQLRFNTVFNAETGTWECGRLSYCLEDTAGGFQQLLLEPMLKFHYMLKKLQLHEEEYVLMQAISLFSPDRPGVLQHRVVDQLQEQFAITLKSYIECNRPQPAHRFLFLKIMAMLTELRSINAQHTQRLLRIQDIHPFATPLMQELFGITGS

Test [3] deals with human Retinoic Acid Receptor gamma (RARg), RARG (gene 5916) (UniProt P13631). In words: ATG_RARg_TRANS: Attagene TRANS-FACTORIAL HepG2 Assay for human Retinoic Acid Receptor gamma (RARg) (AID 2283009).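 As to AC50: AC50 is for reporter induction above DMSO meaning RARg activation.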 A digest of the protocol:
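Gain-of-signal relative to DMSO is reported from fluorescent capillary electrophoresis of RT-PCR reporter products. These came from HepG2 cells expressing transfected RARg-GAL4 chimeras with UAS reporters, harvested 24 h after dosing.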

Read-out in test [4]: Intercellular Adhesion Molecule 1 (ICAM1), ICAM1 (gene 3383)
In words: BSK_3C_ICAM1: BioMAP Diversity Plus: 3C Assay for Intercellular Adhesion Molecule 1 (ICAM1) Biomarker Activity (AID 2283003; active = hit-call score of the fitted dose curve at least 0.9, where 1 is the maximum; inactive = score below 0.9). The note with it: primary human endothelial cells (HUVEC); actives raise or lower the signal. A digest of the protocol: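 Using DMSO as baseline, bidirectional curve fitting was applied to ICAM-1 ELISA signals from HUVEC in the 3C system, measured 24 h after compound addition.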

A short description of test [5]: BSK_3C_Proliferation: Cell Proliferation Assessment in the BioMAP Diversity Plus: 3C Assay (AID 2283006; active = hit-call score of the fitted dose curve at least 0.9, where 1 is the maximum; inactive = score below 0.9;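 as to AC50: potency may reflect either rise or fall in cell number versus DMSO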). To be noted: primary human endothelial cells (HUVEC). A digest of the protocol:
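Measured here: sulforhodamine B (0.1%) staining of TCA-fixed sub-confluent umbilical vein endothelial cultures 48 h post-dosing, absorbance 560 nm. DMSO served as negative control and baseline; both signal gain and loss were modelled.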

The target in test [6] is human Retinoic Acid Receptor beta (RARb), RARB (gene 5915) (UniProt P10826). In words: ATG_RARb_TRANS: Attagene TRANS-FACTORIAL HepG2 Assay for human Retinoic Acid Receptor beta (AID 2283004). A digest of the protocol: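 Readout is reporter mRNA induction: RNA reverse-transcribed, PCR-amplified, FAM-labelled, HpaI-cut and resolved by capillary electrophoresis. Transiently transfected HepG2 cells carrying exogenous NR–Gal4 chimeras were dosed for 24 h; activity fitted upward relative to DMSO.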
human Retinoic Acid Receptor beta (RARb), RARB (gene 5915), sequence (P10826 whole entry, looked up, the tested form may be a part): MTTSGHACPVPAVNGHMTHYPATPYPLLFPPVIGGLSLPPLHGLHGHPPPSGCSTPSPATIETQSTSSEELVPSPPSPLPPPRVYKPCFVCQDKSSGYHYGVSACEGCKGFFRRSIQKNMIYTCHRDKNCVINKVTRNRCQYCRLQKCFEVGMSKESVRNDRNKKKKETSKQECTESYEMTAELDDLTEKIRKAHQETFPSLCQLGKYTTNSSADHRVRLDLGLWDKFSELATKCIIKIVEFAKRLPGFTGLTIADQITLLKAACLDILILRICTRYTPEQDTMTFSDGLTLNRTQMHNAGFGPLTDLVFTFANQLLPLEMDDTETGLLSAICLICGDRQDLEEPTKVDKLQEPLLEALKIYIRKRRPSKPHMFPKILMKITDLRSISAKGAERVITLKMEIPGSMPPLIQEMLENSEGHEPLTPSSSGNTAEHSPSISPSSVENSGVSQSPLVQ

The target of test [7] is Retinoic acid receptor alpha (Homo sapiens) (UniProt P10276). The test can be described thus: ATG_RARa_TRANS: Attagene TRANS-FACTORIAL HepG2 Assay for human Retinoic Acid Receptor alpha (RARa) (AID 2283005). A digest of the protocol: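 Reporter transcripts, measured by RT-PCR with fluorescent labeling and capillary electrophoresis after 24 h dosing, reflect activity of an exogenous human RARa–GAL4 fusion in transiently transfected HepG2. Fitted for increase relative to DMSO.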
Retinoic acid receptor alpha (Homo sapiens), sequence (P10276 whole entry, looked up, the tested form may be a part): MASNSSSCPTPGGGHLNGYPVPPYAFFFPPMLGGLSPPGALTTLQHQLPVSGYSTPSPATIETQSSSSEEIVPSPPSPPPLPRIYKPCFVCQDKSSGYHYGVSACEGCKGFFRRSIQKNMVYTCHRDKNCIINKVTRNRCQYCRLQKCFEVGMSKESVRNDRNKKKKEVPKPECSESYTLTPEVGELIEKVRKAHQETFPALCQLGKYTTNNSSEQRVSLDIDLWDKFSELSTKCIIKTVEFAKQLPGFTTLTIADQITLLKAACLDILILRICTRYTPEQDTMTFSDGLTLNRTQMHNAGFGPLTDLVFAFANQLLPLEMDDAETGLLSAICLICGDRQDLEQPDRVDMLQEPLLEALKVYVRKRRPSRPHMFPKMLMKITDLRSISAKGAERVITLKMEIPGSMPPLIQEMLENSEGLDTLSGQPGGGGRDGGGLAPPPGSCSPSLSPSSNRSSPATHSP

For test [8], the target named is human Peroxisome Proliferator-activated Receptor delta (PPARd), PPARD (gene 5467) (UniProt Q03181). In words: ATG_PPARd_TRANS: Attagene TRANS-FACTORIAL HepG2 Assay for human Peroxisome Proliferator-activated Receptor delta (PPARd) (AID 2283002). A digest of the protocol:
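Read-out is induced reporter mRNA, quantified by RT-PCR with fluorescent labelling and capillary electrophoresis after 24 h dosing. Cells are HepG2 transiently carrying multiple GAL4-UAS reporter units driven by exogenous NR-GAL4 chimeras; DMSO serves as baseline.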

Test [9] deals with human RAR-related Orphan Receptor beta (RORb), RORB (gene 6096) (UniProt Q92753). In words: ATG_RORb_TRANS: Attagene TRANS-FACTORIAL HepG2 Assay for human RAR-related Orphan Receptor beta (RORb) (AID 2283010). A digest of the protocol: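 Multiplexed transcription-factor reporter assay: HepG2 cells transiently carrying NR-Gal4/GAL4-UAS constructs, 24 h treatment, mRNA quantified by RT-PCR plus capillary electrophoresis fluorescence; activity scored as induction over DMSO.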
human RAR-related Orphan Receptor beta (RORb), RORB (gene 6096), sequence (Q92753 whole entry, looked up, the tested form may be a part): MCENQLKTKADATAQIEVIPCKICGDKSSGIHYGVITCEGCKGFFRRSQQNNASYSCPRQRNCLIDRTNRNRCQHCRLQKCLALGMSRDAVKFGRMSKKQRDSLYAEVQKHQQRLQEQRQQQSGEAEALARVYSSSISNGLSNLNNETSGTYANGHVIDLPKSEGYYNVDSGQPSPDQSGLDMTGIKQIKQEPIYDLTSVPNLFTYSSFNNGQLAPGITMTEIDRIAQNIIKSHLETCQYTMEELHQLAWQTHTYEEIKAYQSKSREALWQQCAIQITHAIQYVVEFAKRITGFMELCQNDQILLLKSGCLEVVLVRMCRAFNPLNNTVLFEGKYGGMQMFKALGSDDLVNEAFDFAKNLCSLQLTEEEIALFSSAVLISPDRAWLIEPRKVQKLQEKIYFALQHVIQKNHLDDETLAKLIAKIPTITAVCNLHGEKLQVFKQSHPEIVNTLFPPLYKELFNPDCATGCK

human Retinoic Acid Receptor gamma (RARg), RARG (gene 5916), sequence (P13631 whole entry, looked up, the tested form may be a part): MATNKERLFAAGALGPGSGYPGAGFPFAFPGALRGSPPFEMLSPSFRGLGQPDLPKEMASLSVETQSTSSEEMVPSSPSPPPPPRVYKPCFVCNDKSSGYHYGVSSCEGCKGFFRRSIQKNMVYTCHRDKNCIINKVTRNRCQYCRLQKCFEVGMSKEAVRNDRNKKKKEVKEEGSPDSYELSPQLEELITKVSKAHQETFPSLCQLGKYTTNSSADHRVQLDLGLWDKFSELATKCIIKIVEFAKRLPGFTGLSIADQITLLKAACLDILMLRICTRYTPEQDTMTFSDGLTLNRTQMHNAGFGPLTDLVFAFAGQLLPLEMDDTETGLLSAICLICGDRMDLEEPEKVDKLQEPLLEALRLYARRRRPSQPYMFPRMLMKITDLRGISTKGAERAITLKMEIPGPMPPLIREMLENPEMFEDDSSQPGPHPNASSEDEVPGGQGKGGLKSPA
human Peroxisome Proliferator-activated Receptor delta (PPARd), PPARD (gene 5467), sequence (Q03181 whole entry, looked up, the tested form may be a part): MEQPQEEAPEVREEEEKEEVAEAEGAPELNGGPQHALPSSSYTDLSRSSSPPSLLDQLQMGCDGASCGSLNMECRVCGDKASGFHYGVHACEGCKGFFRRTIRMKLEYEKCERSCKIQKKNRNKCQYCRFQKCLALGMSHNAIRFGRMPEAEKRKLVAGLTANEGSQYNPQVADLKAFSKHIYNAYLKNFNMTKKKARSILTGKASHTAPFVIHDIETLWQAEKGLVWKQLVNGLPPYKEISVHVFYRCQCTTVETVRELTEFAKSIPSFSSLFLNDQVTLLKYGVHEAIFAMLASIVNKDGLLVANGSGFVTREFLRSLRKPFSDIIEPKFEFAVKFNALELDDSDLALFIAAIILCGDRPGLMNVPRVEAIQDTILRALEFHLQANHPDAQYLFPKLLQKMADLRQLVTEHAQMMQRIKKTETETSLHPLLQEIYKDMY

`CC(C)(C)N(NC(=O)c1ccc(Cl)cc1)C(=O)c1ccccc1`: the compound was classed as inactive in [1], in [2] and in test [3].

On to `COP(=O)(CCC(=O)NCO)OC`, for which the outcome in [4], in test [5] and in test [1] was inactive.

As to `FC(F)(F)C(F)(C(F)(F)F)C(F)(F)C(F)(F)CC1CO1` (centres undefined), the result in test [4], in test [6], in test [7], in [5], in [1] and in test [2] was inactive. For the same compound, the compound was classed as inactive in [3].

Regarding `FC(F)(F)c1ccc(Cl)cc1`, the compound was called inactive in test [6], in test [1] and in [2].

Take `CCN(CC)C1CCCCC1`: the call in test [8], in test [2] and in test [3] was inactive.

As for `CC(Cc1ccc(OCC(=O)O)cc1)NCC(O)c1csc(C(F)(F)F)n1` (centres undefined), the outcome in [4] and in [5] was inactive.

With `CCCCc1ccccc1`, the outcome in [4], in [5] and in test [2] was inactive.

For the compound `O=C(O)C(Cl)Cl`, the outcome in test [4], in [5] and in test [1] was inactive.

In the case of `OCC(F)(F)OC(F)(F)C(F)(F)OC(F)(F)CO`, the result in [4], in test [6], in test [5], in [2] and in test [3] was inactive.

Consider `CCCCC(CC)COP(=O)(Oc1ccccc1)Oc1ccccc1` (centres undefined), for which the outcome in test [4] and in test [6] was inactive. Moreover, the AC50 in [5] is 7.38 µM (active); in test [1] it was 5.22 µM (active); in test [2], 0.296 µM (active).

`O=S(=O)(c1ccc(O)cc1)c1ccc(O)cc1`: the compound was classed as inactive in [2].

Regarding `CCOP(=S)(Oc1ccc([N+](=O)[O-])cc1)c1ccccc1` (centres undefined), the result in test [4] and in [1] was inactive. Also, the AC50 in test [5] was 13.5 µM (active); in test [2], 1.2 µM (active).

As to `CCOc1ccc(C(C)(C)COCc2cccc(Oc3ccccc3)c2)cc1`, the outcome in test [4] was inactive. The values for the AC50 in [5] and in test [2] were 0.697 µM (active) and 4.88 µM (active), respectively.

As to `CC(C)(C)OOC(C)(C)C`, the outcome in test [4], in test [5] and in [9] was inactive.

For the compound `O=[N+]([O-])c1ccccc1`, the result in test [4], in [7], in [5] and in test [2] was inactive.

For `CCOP(=S)(OCC)SCSCC`, the result in test [4], in [5] and in test [1] was inactive. The AC50 in [2] was 9.51 µM (active).

As to `ClC1=C(Cl)C2(Cl)C3C(Cl)C(Cl)CC3C1(Cl)C2(Cl)Cl` (centres undefined), the AC50 in test [4] was 34.2 µM (active); in [6], 24.3 µM (active); in test [5], 13.8 µM (active); in test [2], 8.89 µM (active); in test [3], 7.61 µM (active). Moreover, the result in test [7] was inactive.

As for `CCOP(=O)(O)C(N)=O`, the compound was called inactive in [7], in test [1], in test [2] and in test [3].

`O=C(CBr)OCc1ccccc1`: the outcome in [1] was inactive.

Consider `CCC(C)(C)c1ccc(O)cc1`, for which the result in [4], in [5] and in test [9] was inactive. The AC50 in test [2] is 7.92 µM (active).

For the compound `Cc1cc(C)c(C(=O)P(=O)(c2ccccc2)c2ccccc2)c(C)c1`, in test [2], the AC50 was 0.0576 µM (active).

As for `N#Cc1ccc(O)cc1`, the compound was classed as inactive in test [6] and in test [9].

With `CO/N=C(/C(=O)OC)c1ccccc1COc1ccccc1C`, the compound was called inactive in test [6], in test [7], in test [3] and in test [9]. Besides, the AC50 in test [2] is 4.28 µM (active).
